NTR1 ag: activates human neurotensin receptor 1. NTR1-U2OS beta-arrestin-GFP spot imaging, agonist mode. 330,000 compounds, 0.17% hits. P30989. activation, % at 20 µM;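 active = activation at or above 40% of the spot to cytoplasm intensity ratio, with at least 20 cells analyzed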;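 note: 0% = DMSO without peptide and 100% = 100 nM NTR1 peptide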
TLR4-MyD88 BLA: blocks binding of human TLR4 to MyD88 | HeLa CL3-4 TLR4/MyD88 BLA complementation, FRET ratio | inhibition, % at 8.4 µM | O00206+Q99836 | 200,000 compounds, 0.18% hits; in the data active = inhibition above about 25%;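 note: 0% = vehicle and 100% = reference inhibitor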
NOD2-RIPK2 inh: NOD2-RIPK2 protein interaction inhibition. AID 624267. inhibition, % at 4.98 µM. O43353. 360,000 compounds, 0.38% hits. CHO BLA complementation NOD2-RIPK2, CCF4 ratio; in the data active = inhibition above about 21%;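 note: 0% = vehicle only and 100% = reference blocker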
Target sequence (O43353 whole entry, looked up): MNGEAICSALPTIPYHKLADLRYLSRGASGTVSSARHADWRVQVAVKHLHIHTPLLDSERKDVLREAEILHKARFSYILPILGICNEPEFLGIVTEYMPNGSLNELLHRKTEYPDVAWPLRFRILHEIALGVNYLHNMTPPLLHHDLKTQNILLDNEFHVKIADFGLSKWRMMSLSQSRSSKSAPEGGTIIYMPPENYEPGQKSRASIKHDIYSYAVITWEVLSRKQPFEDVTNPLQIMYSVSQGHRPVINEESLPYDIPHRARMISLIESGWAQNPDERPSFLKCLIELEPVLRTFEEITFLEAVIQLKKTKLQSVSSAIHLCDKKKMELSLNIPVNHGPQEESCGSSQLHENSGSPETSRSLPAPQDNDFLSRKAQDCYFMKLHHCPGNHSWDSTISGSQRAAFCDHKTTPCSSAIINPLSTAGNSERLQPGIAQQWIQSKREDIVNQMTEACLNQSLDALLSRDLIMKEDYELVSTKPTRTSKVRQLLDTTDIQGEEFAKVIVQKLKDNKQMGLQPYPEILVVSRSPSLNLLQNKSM
ABHD5-PLIN5 inh: ABHD5-PLIN5 protein interaction inhibition; Q00G26+Q8WTS1; Split G. princeps luciferase complementation, luminescence, 4 h; inhibition, % at 4 µM; 360,000 compounds, 0.78% hits;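 active = inhibition above the mean inhibition across every tested compound plus 3 SD, cut at about 22% in these data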;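 note: 0% = DMSO only wells and the 100% control is not disclosed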
TLR9-MyD88 block: TLR9-MyD88 interaction inhibition. CHO BLA complementation TLR9-MyD88, CCF4 FRET ratio. inhibition, % at 4.98 µM. 340,000 compounds, 0.21% hits;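 active = inhibition above the mean over all tested compounds plus 3 SD, cut at about 21% in these data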;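 note: 0% = DMSO only wells and 100% = clavulanate BLA inhibitor control wells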
B2AR ag: human beta-2 adrenergic receptor agonism by FAP. P07550. response, % (test concentration not listed). 340,000 compounds, 0.43% hits. AID 504454. Am2.2-beta2AR cells, FAP receptor internalization, flow cytometry;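 active = response above a set limit, near 3 SD of response in nonfluorescent compounds, cut at about 42% in these data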
TLR4 MyD88 cnf: confirmation of human TLR4-MyD88 binding inhibitors. shares compounds with TLR4-MyD88 BLA. inhibition, % at 8.4 µM. HeLa CL3-4 BLA complementation, CCF4 FRET ratio. 350 compounds, 50% hits. AID 941;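 active = mean inhibition across three repeat runs above about 25% carried over from the earlier screen, limit read from the data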;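 note: plate controls were DMSO only for no effect and clavulanic acid blocking BLA at full dose for full effect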
BLA inh HeLa: beta-lactamase inhibition flagged in TLR4-MyD88 counter-screen. HeLa BLA reporter, CCF4 FRET ratio. 350 compounds, 63% hits. inhibition, % at 8.4 µM. shares compounds with TLR4-MyD88 BLA;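 active = mean inhibition over three repeats above about 26% taken from the earlier screen, limit read from the data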;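 note: HeLa cells stably expressing beta-lactamase reporter as counterscreen for TLR4-MyD88 inhibitors; 0% = DMSO and 100% = clavulanic acid full inhibition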
TLR9-MyD88 conf: TLR9-MyD88 interaction inhibition, confirmation | shares compounds with TLR9-MyD88 block | 680 compounds, 51% hits | AID 540250 | inhibition, % at 4.98 µM | CHO TLR9/MyD88 BLA complementation, CCF4 FRET ratio;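 active = mean inhibition across three repeats above about 21% taken from the earlier screen, limit read from the data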;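 note: blue over green emission ratio reports constitutive TLR9 MyD88 association via BLA complementation; 0% = DMSO vehicle wells and 100% = clavulanate BLA inhibitor wells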
BLA counter-1: counter-screen for TLR9-MyD88 inhibitors: non-selective beta-lactamase inhibitors; 680 compounds, 7% hits; inhibition, % at 4.98 µM; CHO-BLA cells, CCF4 FRET ratio, BLA reporter; shares compounds with TLR9-MyD88 block;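 active = mean inhibition above a 50% cutoff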;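 note: counterscreen of TLR9-MyD88 hits on CMV-driven BLA in CHO-K1 cells; 0% = DMSO alone and 100% = clavulanate blocking BLA; higher means less blue over green ratio so more BLA blockade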
TLR9 CHO tox: CHO cell toxicity counter-screen for TLR9-MyD88 inhibitors. shares compounds with TLR9-MyD88 block. TLR9-MyD88 CHO cells cytotoxicity, luminescence. inhibition, % at 4.98 µM. 680 compounds, 39% hits. AID 588336; in the data active = inhibition above about 11%
ABHD5 PLIN5 conf: ABHD5-PLIN5 interaction inhibition, confirmed; 2,200 compounds, 67% hits; inhibition, % at 4 µM; biochemical ABHD5-PLIN5 interaction, luminescence; shares compounds with ABHD5-PLIN5 inh; in the data active = inhibition above about 23%;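 note: 0% = DMSO vehicle wells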
HNF4 split-luc: active in HNF4 split-luciferase counter-screen for ABHD5-PLIN5 inhibitors; shares compounds with ABHD5-PLIN5 inh; HNF4 dimerization, luminescence, biochemical; inhibition, % at 4 µM; 2,200 compounds, 77% hits;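 active = mean inhibition across replicate wells exceeding the computed hit threshold, cut at about 13% in these data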;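 note: light from luciferase halves that rejoin when HNF4 fusion proteins dimerize; 0% = DMSO only wells and the 100% control is not given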
NOD2-RIPK2 conf: NOD2-RIPK2 interaction inhibition confirmed; CHO cells, NOD2-RIPK2 BLA complementation, CCF4 FRET; shares compounds with NOD2-RIPK2 inh; inhibition, % at 4.98 µM; 1,200 compounds, 70% hits;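 active = mean inhibition across replicates above a set limit taken from the earlier primary screen, cut at about 21% in these data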;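 note: 0% = DMSO-only wells and the high end = clavulanate BLA-blocked wells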
BLA counter-2: NOD2-RIPK2 counterscreen BLA reporter activity. shares compounds with NOD2-RIPK2 inh. CHO BLA reporter, CCF4 FRET ratio. inhibition, % at 4.98 µM. 1,200 compounds, 57% hits;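 active = mean inhibition above the low-control mean inhibition plus three low-control SD, cut at about 11% in these data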;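 note: 0% = DMSO only wells and 100% = clavulanate high control wells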
Numbers without * were called inactive; i = inactive; x = not tested or not shown. Only some compounds are listed: those with a hit (about 1.5% of all), similar ones and a draw of the others.

SMILES	NTR1 ag	TLR4-MyD88 BLA	NOD2-RIPK2 inh	ABHD5-PLIN5 inh	TLR9-MyD88 block	B2AR ag	TLR4 MyD88 cnf	BLA inh HeLa	TLR9-MyD88 conf	BLA counter-1	TLR9 CHO tox	NOD2-RIPK2 conf	BLA counter-2	others
CCOc1ccc(C2C(C#N)=C(N)Oc3cc(C)n(Cc4ccco4)c(=O)c32)cc1OC (centres undefined)	-1	-11	8	17	0	-3	x	x	x	x	x	x	x
Cn1c(-c2c(N)n(-c3ccccc3)c3nc4ccccc4nc23)nc2ccccc21	x	54*	55*	9	47*	17	49*	76*	42*	46	12*	71*	73*
Nc1ccc2c(c1)Cc1cc([N+](=O)[O-])ccc1-2	-4	46*	49*	-1	46*	-4	38*	67*	31*	34	11*	58*	54*
CC(C)Nc1nc(NCc2ccccc2)c2sccc2n1	x	x	-1	10	x	x	x	x	x	x	x	x	x
O=C1C[C@@H]2C(=O)N(c3ccccc3)C(=O)[C@@H]2[C@@H]2CN(S(=O)(=O)c3ccccc3)[C@@H](c3ccccc3)[C@H]12	x	x	-1	-6	x	x	x	x	x	x	x	x	x
Cc1noc(C)c1COc1ccccc1C(=O)NCCc1ccc(F)cc1	x	x	4	-3	13	-4	x	x	x	x	x	x	x
CCCCn1c(=NC(=O)c2cccnc2)c(C(=O)OCC)cc2c(=O)n3ccccc3nc21	x	-14	-4	-5	6	-1	x	x	x	x	x	x	x
Cc1ccc(NC(=O)CN(C)C(=O)Cn2ncc(Cl)c(Cl)c2=O)cc1	x	32*	25*	7	16	8	16	4	x	x	x	23*	5
CCC(C)Sc1cccc(-c2nc3ccc(C)cn3c2NCc2ccccc2)c1 (centres undefined)	14	x	4	-10	7	16	x	x	x	x	x	x	x
CCCN1C(=O)/C(=C/c2ccc(N3CCCC3)c(C)c2)NC1=S	-5	37*	35*	4	35*	i	37*	69*	26*	28	2	49*	55*
CC(C)CN(C(=O)c1ccc(N2CCCC2=O)cc1)c1c(N)n(Cc2ccccc2)c(=O)[nH]c1=O	-1	x	-18	2	-1	6	x	x	x	x	x	x	x
Cc1n[nH]c(C)c1N1C(=O)c2cccc3c(Br)ccc(c23)C1=O	9	73*	57*	9	48*	7	45*	79*	22*	26	4	71*	59*
CN(C)c1ccc(/C=C/C(=O)c2cccc(Br)c2)cc1	-4	63*	60*	8	33*	-455	66*	90*	27*	34	-2	64*	68*
C[C@@H]1CN([C@H](C)CO)C(=O)CCCn2cc(nn2)CO[C@H]1CN(C)C(=O)C1CCCCC1	x	x	1	-2	x	x	x	x	x	x	x	x	x
